# The sample as a whole holds a higher share of hits than the screen did.
# Tg IFNy HTS: T. gondii growth inhibition with IFN-gamma, primary screen, cell-based. AID 1259416, 2018. activity change, negative = inhibition, % (test concentration not listed). Toxoplasma gondii growth in IFN-gamma-treated host cells; active compounds read low. 69,000 tested, 3.8% active; in the data active means activity change below about -70%, passing the limit was not always enough;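 further: host cells are HeLa cells infected with Toxoplasma gondii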
# A number is an active result; i = inactive; ! = not active in a repeat.
SMILES,Tg IFNy HTS
CC(C)c1cc(C2CCN(C(=O)c3cccc(Cn4cccn4)c3)CC2)[nH]n1,i
O=C(NC1CCCN(c2ncccn2)C1)c1cccc2ccnn12 (configuration not stated),i
CO[C@@H]1CCN(C(=O)c2ccc3[nH]ccc3c2)[C@H]1Cc1cnn(C)c1,i
CCC(NC(=O)c1cc2cccc(C)c2nc1C)c1c(C)nn(CC)c1C (configuration not stated),i
COc1ccc(C(C)NC(=O)c2cn3c(n2)CCCC3)cc1OC (configuration not stated),i
Cc1c(C)c(C)c(S(=O)(=O)Nc2cc(-c3ccccc3)nn2CCC#N)c(C)c1C,-88
Nc1nc2ccc(OC(F)(F)F)cc2s1,-94!
COc1ccc(-c2nc(N(CCN(C)C)Cc3ccccc3)c3ccccc3n2)cc1,i
Cc1cc(C(F)(F)F)n2nc(C3CCCN(C(=O)c4cc5c(s4)CCCC5)C3)cc2n1 (configuration not stated),-103.6
COc1ccc(-c2nc3c(s2)CN(S(=O)(=O)c2ccc(F)cc2)CC3)cc1OC,i
CC(C)c1ccc(NC(=O)C2CC(=O)N(CCc3c[nH]c4ccc(F)cc34)C2)cc1 (configuration not stated),-80.8
Cc1ccc2cccc(NS(=O)(=O)c3cn(C)nc3C)c2n1,i
COc1ccc(-c2csc(NC(=O)c3cn4cccc(C)c4n3)n2)c(OC)c1,i
CS(=O)(=O)N1[C@H](C#N)[C@@H](c2ccc(-c3ccccc3F)cc2)[C@@H]1CO,i
CCCNC(=O)Cn1ncc2c(N3CCN(c4ccccn4)CC3)ncnc21,i
Cc1ccc(F)cc1NC(=O)c1c(O)c2cccnc2n(-c2cccc(F)c2)c1=O,i
COCc1ccc(C(=O)N2CCCC(c3cc4nc(N(C)C)ncc4c(=O)[nH]3)C2)o1 (configuration not stated),i
O=C(NC(c1ccc(Cl)cc1)c1cccnc1)c1cnc(N2CCCCC2)nc1 (configuration not stated),i
COc1ccc(Cl)cc1C(=O)NCCc1csc(-c2cccc(F)c2)n1,-90
NC(N)=NCCNS(=O)(=O)c1cccc2cnccc12,i
COc1cccc(S(=O)(=O)Nc2ccc3c(c2)C(=O)N(C)C[C@H](OC)[C@H](C)CN(Cc2ccccc2F)[C@H](C)CO3)c1,i
Cc1cc(Br)c2c(c1)c(N=NC(N)=S)c(O)n2C,i
COc1ccc(C2c3[nH]c4ccccc4c3CCN2C(=O)Cc2cccs2)cc1 (configuration not stated),i
COc1ccc([C@@H]2C[C@H](C(=O)Nc3cccc(O)c3)N(C)S(=O)(=O)N2)cc1OC,i
COc1ccc(Cl)cc1S(=O)(=O)N1CCC2(CC1)Nc1cc(C)ccc1-n1cccc12,i
SMILES,Tg IFNy HTS
COc1ccc(-c2nc(Nc3ccc(Cl)cc3)c3ccccc3n2)cc1,i
Cc1ccc2[nH]c3c(=O)n(CCCN4CCN(C)CC4)cnc3c2c1,i
Cn1c(=O)n(C)c2cc(CCC(=O)NC3=NS(=O)(=O)c4ccccc43)ccc21,i
CCc1ccc(CN2CCC3(CC2)C(=O)N(Cc2ccc4ccccc4c2)C(=O)N3CCCOC)o1,i
CCN(CC)c1ncnc2c1cnn2CC(=O)NCc1cccc(C(F)(F)F)c1,i
CC(=O)Nc1ccc(-c2nc(Cn3cc(C)cn3)c(C)o2)cc1,i
COCCN1C(=O)CCc2cc(NC(=O)c3ccc4c(c3)OCO4)ccc21,i
COC(=O)Nc1nc2ccc(-c3n[nH]c(=O)c4ccccc34)cc2[nH]1,-102
Cc1nsc(NC(=O)N2CCCCC2c2nc(C(C)C)no2)n1 (configuration not stated),i
CN(C)C(=O)COCC1CN(c2ncccn2)Cc2nccn2C1 (configuration not stated),i
COc1ccc(S(=O)(=O)Nc2cncc(C(=O)Nc3ccc(F)cc3F)c2)cc1OC,i
Cc1cc(Cl)ccc1NC(=O)Cn1ncc2c(N3CCCCCC3)ncnc21,i
Cc1[nH]cnc1CN(C)Cc1cnn(-c2ccc(F)cc2)c1,i
CNC(=O)NCC1CCC2(CCN(Cc3ccccc3)CC2)CO1 (configuration not stated),i
O=C(NCCCN1CCOCC1)c1csc(-c2ccc(N3CCCC3)nc2)n1,i
CNC(=O)Cn1cc(-c2cccc3ccnn23)cn1,i
CCCN1C(=O)CCc2cc(NC(=O)c3cc(SC)ccc3Cl)ccc21,i
CC(C)CN1C[C@@H]2CCN(C(=O)NC3CCCC3)CC[C@H]2S1(=O)=O,i
Cn1ccc2c(-c3cccc(O)c3)ccnc21,-77
C=C(C)CN(C)Cc1ccc(C(=O)Nc2ccccc2Cl)cc1,i
Cc1ccsc1C(=O)N1CCc2nc(N3CCOCC3)nc(NC(C)C)c2C1,i
O=C(NCCc1csc(-c2ccccc2)n1)[C@H]1CCCN1S(=O)(=O)c1cccc(Cl)c1,i
COCc1cc(CN2CCCN(c3ccccc3)CC2)ccc1OC,i
Nc1c(-c2nnc(-c3ccccc3)o2)sc2nc(-c3ccccc3)cc(-c3ccccc3)c12,-87
CN(Cc1cc(-c2ccccn2)no1)S(=O)(=O)NCc1ccccc1,i
SMILES,Tg IFNy HTS
CCN(CC)c1ncnc2c1cnn2CC(=O)Nc1ccc(OC)cc1,i
CC(C)C(=O)C1CC2CN(Cc3cnn(C)c3)CC1O2 (configuration not stated),i
CCc1noc(CN2CCOc3c(O)cc(-c4nc(C)cnc4C)cc3C2)n1,i
CSc1ccc(C2c3[nH]c4ccccc4c3CCN2C(=O)CCc2cccs2)cc1 (configuration not stated),-85
C[C@@H]1CN([C@@H](C)CO)S(=O)(=O)c2ccc(C#CCC3CCCC3)cc2O[C@H]1CN(C)C(=O)c1cnccn1,i
O=C(Nc1ccccc1)c1c(O)c2cccnc2n(-c2cccc(F)c2)c1=O,i
CNCCCN1c2ccccc2CCc2ccccc21,-83!
Cc1c(-c2nnnn2-c2ccc(F)cc2)cnc2cc3c(cc12)OCO3,i
CCC1CCCCN1C(=O)CCNc1c(-c2cccc(F)c2)nc2cnccn12 (configuration not stated),i
COC1CC2COCC(C1)N2Cc1cccc(C)c1 (configuration not stated),i
O=C(NCCN1CCOCC1)c1cccc(C2CCNC2)c1 (configuration not stated),i
O=C(c1ncoc1-c1ccccc1)N1CCOC(c2ccc(Cl)cc2)C1 (configuration not stated),i
O=C(Cc1csc(-c2ccccc2)n1)NCc1cccnc1-n1ccnc1,i
CC(C)CN1C(=O)CCc2cc(NS(=O)(=O)c3ccccc3)ccc21,i
O=C1CC[C@@H](NCc2ccccn2)[C@H](c2cc(F)cc(F)c2)N1,i
O=C(O)c1ccc(C2CCN(C(=O)C3CCOCC3)C2)cc1 (configuration not stated),i
Cc1ccc(NC(=O)Cn2ncc3c(N4CCN(c5ccccn5)CC4)ncnc32)cc1Cl,-73.7
CC(=O)Nc1ccc(S(=O)(=O)N2CCC(Cc3cc(N)nc(C)n3)CC2)cc1,i
O=C(CCSc1nc(-c2ccc3c(c2)OCO3)cc(C(F)(F)F)n1)N1CCCCC1,-76
CCN1c2cc(C)ccc2-n2cccc2C12CCN(C(=O)NCC(=O)OC)CC2,i
CCn1cc(C(CNC(=O)Nc2cccc(SC)c2)c2cccnc2)c2ccccc21 (configuration not stated),-111
O=C1NCC2(CCCN(C(=O)c3ccc4c(c3)CCO4)C2)O1 (configuration not stated),i

# Compound activity deposited in PubChem BioAssay by Broad Institute.
